From PubChem
Compounds with a hit are over-represented: about 14% of the library has one in this group of screens.
Sm TGR inh: inhibitors of Schistosoma mansoni thioredoxin glutathione reductase | Q962Y6 | 360,000 compounds, 3% hits | purified TGR, DTNB reduction, TNB absorbance 405 nm | AID 485364 | Potency, µM (highest dose often 114 µM), without a hit: top-dose activity change, negative = inhibition, most hits filed as inhibitors; note: potency is the fitted concentration of half-maximal effect; nearly all actives have a fitted effect of over 60% in size
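First, TGR (20 nM dispensed) and NADPH were mixed with compound. Second, a 15 min room-temperature incubation followed. Third, further NADPH and then DTNB were added to start the reaction. Finally, TNB absorbance was monitored kinetically.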
FBPA Giardia inh: Giardia lamblia aldolase inhibition | A8B2U2 | Potency, µM (highest dose often 59.6 µM), without a hit: top-dose activity, negative = inhibition, most hits filed as inhibitors | purified Giardia FBPA | 290,000 compounds, 0.71% hits; note: potency is the fitted concentration of half-maximal effect; nearly all actives have a fitted effect of over 55% in size
Target sequence (A8B2U2 whole entry, looked up): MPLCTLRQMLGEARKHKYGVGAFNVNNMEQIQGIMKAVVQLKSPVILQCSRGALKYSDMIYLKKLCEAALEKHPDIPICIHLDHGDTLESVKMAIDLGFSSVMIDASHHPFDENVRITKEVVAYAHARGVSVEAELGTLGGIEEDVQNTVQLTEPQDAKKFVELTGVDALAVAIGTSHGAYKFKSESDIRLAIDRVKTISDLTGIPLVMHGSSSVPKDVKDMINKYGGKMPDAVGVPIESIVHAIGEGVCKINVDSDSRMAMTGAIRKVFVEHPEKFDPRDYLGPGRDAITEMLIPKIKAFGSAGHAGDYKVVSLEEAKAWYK
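Giardia FBPA (40 nM reagent) was preincubated 10 min at RT with compound (up to 57.5 uM final), then substrate plus GAPDH/TPI/NAD/arsenate coupling system with diaphorase/resazurin was added; resorufin fluorescence (525/598 nm) was read after 20 min.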
Pf growth 96h: P. falciparum growth inhibition at 96 hours. P. falciparum luciferase reporter growth, 96 h. Potency, µM (top dose mostly 28.7 µM), inactives show at the top dose activity change, negative = inhibition, actives largely listed as inhibitors. 320,000 compounds, 6.9% hits; note: potency is the fitted concentration of half-maximal effect
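Cell-based qHTS: luciferase-tagged P. falciparum in erythrocytes (2% hematocrit, 0.05% parasitemia final) incubated with compounds for 96 hours, 37 C, 5% CO2; luciferase detection reagent then added and luminescence measured.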
HCMV antiviral: blocks human cytomegalovirus replication; HFF cells, HCMV-luciferase reporter, 72 h; stronger effect = lower value; activity change, negative = inhibition, % at 57.5 µM; 410,000 compounds, 4.5% hits; AID 1259415; in the data active = activity change below about -60%; inconclusive = no clear call, values can overlap the other calls; inactive = above about -39%
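Two-dose cell screen: HFF monolayers treated with compounds and infected with luciferase-expressing HCMV at 1 PFU/cell, 72 h at 37C, then lysed for luciferase measurement.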
Pf growth 48h: P. falciparum growth inhibition at 48 hours (one generation); 310,000 compounds, 5.9% hits; AID 504832; P. falciparum luciferase growth in erythrocytes, 48 h; Potency, µM (doses to about 28.7 µM), for the others: at the top dose activity change, negative = inhibition, hits mostly inhibitors; note: potency is the fitted concentration of half-maximal effect
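Growth was read as firefly luciferase luminescence after a 48 h, 37 C, 5% CO2 exposure of compounds to reporter-bearing P. falciparum cultures (0.1% parasitemia, 2% hematocrit final) in Albumax-supplemented RPMI 1640.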
The depositor's hits bear a star; [ ] = another dose, or the depositor's remark. Unless noted, calls come from the whole dose curve; as a rule, active = well fitted curve in the direction sought with a large enough effect; inconclusive = small, poorly fitted or top-dose-only effect, or another doubt; inactive = no such curve, though single readings can be large; an effect the other way counts as inactive or inconclusive. % is set by controls: 0 for no effect and ±100 for the full control effect.

Screening O=C(Nc1ccc2oc(-c3cccc4c(Br)cccc34)nc2c1)c1cccc(Cl)c1 returned Sm TGR inh -3% and HCMV antiviral 16.
Screening C[C@@]12CC[C@@H]3c4ccc(O)cc4CC[C@H]3[C@H]1C[C@@H](O)[C@H]2O returned FBPA Giardia inh 1%[21.7 µM].
For O=C1[C@@H]2[C@H](C(=O)N1Cc1ccco1)[C@H]1C=C[C@@H]2C1 the results were Sm TGR inh 50µM*, FBPA Giardia inh 4%, HCMV antiviral -5 and Pf growth 48h 17%.
O=C(Nc1ccccc1)N[C@H]1CC[C@@]23CCCN2C(=O)CCC[C@H]3C1Cc1ccccc1 (some centres undefined) was read as HCMV antiviral -17.
CCN(CC)CC(O)c1cccn1-c1ccc(CNC(=O)NC(C)C)cc1 (centres undefined) was read as Sm TGR inh -3%, FBPA Giardia inh -1%, Pf growth 96h -9%, HCMV antiviral -66* and Pf growth 48h inconclusive.
For Fc1ccc(-n2ncc3c(N4CCCCCC4)ncnc32)cc1 the results were Sm TGR inh -3% and HCMV antiviral -3.
For Cc1ccc(/C=N/Nc2nncc(-c3ccccc3)n2)o1 the results were Sm TGR inh -2%, FBPA Giardia inh -6%, Pf growth 96h inconclusive, HCMV antiviral -2 and Pf growth 48h 4%.
CCC(=O)N(c1nnc(SC(C)C(=O)Nc2ccc(N3CCOCC3)cc2)s1)C1CC1 (centres undefined) was read as HCMV antiviral 8.
Screening COC(=O)c1ccc(C(c2c(N)n(Cc3ccccc3)c(=O)n(C)c2=O)N2CCOCC2)cc1 (centres undefined) returned Sm TGR inh 22µM*, FBPA Giardia inh 0%, Pf growth 96h -15%, HCMV antiviral -14 and Pf growth 48h inconclusive.
Screening COC(=O)CSc1nc2ccc(NC(=O)c3ccccc3C(=O)N3CCOCC3)cc2s1 returned Sm TGR inh 4%, FBPA Giardia inh -15%, Pf growth 96h -19%, HCMV antiviral -64* and Pf growth 48h 3%.
`COc1ccc(-c2cc(C(F)F)n3ncc(C(=O)Nc4cc(OC)ccc4OC)c3n2)cc1` gave Sm TGR inh 1% and HCMV antiviral -9.
Screening O=S(=O)(c1ccccc1)N(CC1CO1)c1cccc2ccccc12 (centres undefined) returned Sm TGR inh -31%, FBPA Giardia inh -8%, Pf growth 96h inconclusive, HCMV antiviral inconclusive and Pf growth 48h 12µM*.
Cc1onc(-c2ccccc2)c1CNC(=O)Nc1ccc(C(F)(F)F)cc1 was read as Sm TGR inh 12%, FBPA Giardia inh -4%, Pf growth 96h 4.1µM*, HCMV antiviral inconclusive and Pf growth 48h 6.6µM*.
For Cc1ccccc1CN1CCN(S(=O)(=O)c2ccc(F)cc2)CC1 the results were Sm TGR inh 0%, FBPA Giardia inh inconclusive, Pf growth 96h 58%, HCMV antiviral 0 and Pf growth 48h inconclusive.
`COc1ccc(-c2nnc(Nc3ccc(OC)c(C(=O)N4CCCCC4)c3)c3ccccc23)cc1` gave Sm TGR inh 1%, FBPA Giardia inh -6%, Pf growth 96h inconclusive, HCMV antiviral 15 and Pf growth 48h 5.2µM*.
COc1ccccc1C(=O)NC(=S)Nc1ccc(NC(=O)c2ccco2)cc1 was read as Sm TGR inh 2%, FBPA Giardia inh 1%, Pf growth 96h 5.2µM*, HCMV antiviral -75* and Pf growth 48h inconclusive.
O=C1CC[C@H](C(=O)N[C@@H]2C[C@H]2c2ccccc2)N1 was read as Pf growth 96h 9% and Pf growth 48h 18%.
For O=C(NCC(c1ccco1)N1CCOCC1)c1ccc(Cl)cc1 (centres undefined) the results were Sm TGR inh 1%, Pf growth 96h 46%, HCMV antiviral -7 and Pf growth 48h 23%.
Screening CC(C(=O)Nc1nc2ccccc2s1)n1cc([N+](=O)[O-])cn1 (centres undefined) returned Sm TGR inh -17%, FBPA Giardia inh 1%, Pf growth 96h inconclusive, HCMV antiviral -33 and Pf growth 48h 21%.
Screening O=C(/C=C/c1cccc(O)c1)c1cccnc1 returned Sm TGR inh inconclusive, FBPA Giardia inh -4%, Pf growth 96h -18%, HCMV antiviral -6 and Pf growth 48h 6%.
